Many of the other results were omitted from the sample, so hits are more common in it than they were.
CBX7 inh: blocks human CBX7 binding to H3K27me3 peptide | O95931 | AlphaScreen His6-CBX7 / biotin-H3K27me3 peptide binding; hits give low values | normalised signal (fraction of DMSO) (concentration not given with the values) | hit rate 1.1% among 66,000; in the data active = normalised signal below about 0.5
Target sequence (O95931 whole entry, looked up): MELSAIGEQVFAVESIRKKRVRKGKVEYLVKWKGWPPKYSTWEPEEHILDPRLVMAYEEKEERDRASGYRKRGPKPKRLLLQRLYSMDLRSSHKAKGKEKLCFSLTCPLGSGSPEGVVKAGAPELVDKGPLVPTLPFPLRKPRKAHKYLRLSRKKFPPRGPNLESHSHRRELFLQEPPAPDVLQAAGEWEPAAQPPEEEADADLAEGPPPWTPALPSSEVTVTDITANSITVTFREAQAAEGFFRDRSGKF
Of the large screens only hits and unclear results are named; the others gave an inactive call.

O=S(=O)(c1ccc(Cl)cc1)c1nc(-c2cccs2)oc1SCc1ccccc1Cl	none
COc1ccc(Nc2nc(-c3ccc(Cl)c(Cl)c3)cs2)cc1	none
Cn1nc(-c2ccc(C(=O)NCCN3CCOCC3)cc2)c2ccccc2c1=O	none
CCCCNC(=O)CC1Oc2ccccc2NC1=O (stereo not given)	none
COC(=O)c1c[nH]n2c(NC3CCCC3)c(-c3cccc(OC)c3)nc12	CBX7 inh 0.38
CN(Cc1ccccc1)c1oc(COc2ccc(F)cc2)nc1C#N	CBX7 inh 0.435
Cc1cccc(Nc2nc(-c3ccccc3)nc3ccccc23)c1	none
Nc1nonc1C(=O)NCc1ccccc1	none
O=C(O)c1ccc(-c2nc(-c3ccc(C(=O)c4ccc(F)cc4)cc3)c(-c3ccc(F)cc3)[nH]2)cc1	none
COc1ccc(-c2nn(C)c3sc(C(=O)NC4CCCCC4)cc23)cc1OC	none
Cc1ccc(CSc2nnc(-c3ccncc3)n2CC(C)C)cc1	none
COC(=O)c1c[nH]n2c(NC3CCC(C)CC3)c(-c3cccc(C)c3)nc12 (stereo not given)	CBX7 inh 0.238
CCCCn1cnc2cc(NCc3ccc(Cl)cc3)ccc21	CBX7 inh 0.223
O=C(C1CC(c2ccc(F)cc2)=NO1)N1CCN(Cc2ccccc2)CC1 (stereo not given)	none
Cc1ccc2nc(-c3ccccn3)c(Nc3ccccc3)n2c1	CBX7 inh 0.11
COc1ccc(-c2nc(-c3cccs3)c(-c3cccs3)[nH]2)cc1	none
O=C(Nc1ccc2oc(-c3ccccc3Cl)nc2c1)c1ccccc1	none
CC12CN3CC(C)(CN(C1)C(=O)c1ccccc1C3=O)C2=O	none
COc1ccc(-c2cn(-c3ccc(F)cc3)c(SCC(=O)Nc3cccc(F)c3)n2)cc1OC	CBX7 inh 0.39
Cc1ccc(NS(=O)(=O)c2ccc3nc(-c4ccccc4)[nH]c3c2)cc1C	none
Cc1cc(C)cc(OCC(=O)N(Cc2ccc(Cl)cc2)C2CCS(=O)(=O)C2)c1 (stereo not given)	none
COc1ccc(CNC(=O)CN(C)S(=O)(=O)c2ccc3nc(C)sc3c2)cc1	none
CCOc1ccc2nc(N3CCCC(C(=O)N4CCN(c5cccc(C)c5)C(C)C4)C3)sc2c1 (stereo not given)	CBX7 inh 0.49
CC(C)(C)n1cnc2cc(NCc3cccc4ccccc34)ccc21	none
CCC(=O)NCCCc1nc2ccccc2n1C(C)C	none
CCOc1ccc(N2CCc3c2nc2ccc(Br)cc2c3N)cc1	CBX7 inh 0.21
COc1ccc(CN(CCC2(Cc3ccccc3)CCOC(C)(C)C2)C(C)=O)cc1 (stereo not given)	none
Cc1nc(NCc2cccs2)c2c(C)c(C)sc2n1	none
Cc1cc(C)c(OCC(O)Cn2cnc3ccccc32)c(C)c1 (stereo not given)	CBX7 inh 0.482
CCOC(=O)c1cnc2cc(C(F)(F)F)ccc2c1N1CCN(c2ccccc2OC)CC1	none
CCOC(=O)c1cnc2c(C(F)(F)F)cccc2c1Nc1ccc(NC(C)=O)cc1	none
CCOc1ccc2nc(N3CCCC(C(=O)N4CCN(c5ncccn5)CC4)C3)sc2c1 (stereo not given)	none
O=C(O)c1c[nH]c2ccc(S(=O)(=O)NCc3ccccn3)cc2c1=O	CBX7 inh 0.0209
COc1ccc(-c2nc3ccccn3c2Nc2ccc3c(c2)OCCO3)cc1	none
CC(C)(C)c1cc(Sc2nnc(-c3ccc(Cl)cc3)c3ccccc23)cc(C(C)(C)C)c1O	none
CCN(CC)S(=O)(=O)c1ccc2c(c1)N(CC(=O)NCc1ccc(F)cc1)C(=O)CO2	none
COc1ccc(CCNc2oc(COc3ccc(Cl)cc3)nc2C#N)cc1	none
O=C(CSc1nnc(C2COc3ccccc3O2)o1)N1CCCC1 (stereo not given)	none
COC(=O)c1c[nH]n2c(NC3CCCCC3)c(-c3ccc(OC)cc3)nc12	CBX7 inh 0.32
OC(COc1ccc(Br)cc1)Cn1cnc2ccccc21 (stereo not given)	none
Nc1c2c(nc3ccccc13)N(c1ccc(Cl)c(Cl)c1)CC2	none
Cc1nc(N2CCCCC2C)c2c(C)c(C(=O)Nc3ccc(F)cc3F)sc2n1 (stereo not given)	none
CCc1ccc(CNC(=O)CCc2cn(Cc3ccccc3)c3ccccc23)cc1	none
O=C(Nc1ccccc1C(=O)N1CCOCC1)c1cccc(S(=O)(=O)N2CCCCC2)c1	none
COC(=O)c1ccc(OCC(O)Cn2cnc3cc(C)c(C)cc32)cc1 (stereo not given)	none
CCOc1cc2c(cc1OCC)C(c1cc(C)c(OC)cc1C)NCC2 (stereo not given)	none
Cc1onc(-c2ccccc2Cl)c1C(=O)N1CC(C)CC(C)C1 (stereo not given)	none
Cn1c(=O)c2c(ncn2CC(=O)Nc2cccc(Cl)c2)n(C)c1=O	none
COc1cc(S(=O)(=O)NCCc2c(C)[nH]c3ccc(C)cc23)ccc1Cl	CBX7 inh 0.43
Fc1ccc(Nc2c(-c3ccccn3)nc3ccc(Br)cn23)cc1	none
COc1cccc(CNC(=O)CCc2cn(Cc3ccc(C)cc3)c3ccccc23)c1	none
Cc1ccn2c(Nc3ccc(F)cc3)c(-c3ccccn3)nc2c1	CBX7 inh 0
O=C(Nc1ccc(C(F)(F)F)cc1)c1cnc(N2CCN(c3ccccn3)CC2)c2ccccc12	none
Cc1nnc(NC(=O)c2ccc(S(=O)(=O)N3CC(C)CC(C)C3)cc2)o1 (stereo not given)	CBX7 inh 0.39
CCOc1ccc(-c2nnc(Nc3ccc(C(=O)N(C)C)cc3)c3ccccc23)cc1	none
COc1ccc(OC)c(NC(=O)c2c(NCc3sccc3C)sc3c2CCCC3)c1	CBX7 inh 0.493
O=S(=O)(c1cccc(-c2cn3ccccc3n2)c1)N1CCCCC1	none
CCOc1ccc(Nc2nc(-c3c(C)nc4ncccn34)cs2)cc1	none
Cc1cc(N2CCOCC2)nc2ccc(O)cc12	none
COc1ccc(S(=O)(=O)NCCc2c(C)[nH]c3ccc(C)cc23)c2ccccc12	none
O=C1CCCc2c1[nH]c1ccc(C3CCCCC3)cc21	none
O=C1c2cccnc2C(Nc2ccc(F)cc2)N1Cc1ccc(F)cc1 (stereo not given)	none
Cc1ccc(CNC(=O)CN2C(=O)COc3ccc(Cl)cc32)cc1	none
CCCCN(CC)CCNC(=O)c1ccc2c(c1)N=C(C)c1cc(Cl)ccc1S2	none
COc1ccc(NC2c3ncccc3C(=O)N2Cc2ccc(F)cc2)cc1 (stereo not given)	none
Cc1noc(/C=C/c2cccs2)c1S(=O)(=O)N1CCCC(C(=O)Nc2ccccn2)C1 (stereo not given)	none
CCCc1nc(Nc2nc3ccccc3o2)ncc1C(=O)OCC	none
CC(C)c1ccc(CNc2ccc3oc(-c4ccccc4)nc3c2)cc1	none
Cc1cccc(C)c1Nc1c(-c2ccccn2)nc2ncccn12	CBX7 inh 0.011
CCc1nnc(NC(=O)c2ccc(S(=O)(=O)N3CC(C)OC(C)C3)cc2)o1 (stereo not given)	none
COc1ccc(OC)c2[nH]c(=O)c(CCNC(=O)c3cccc(F)c3)cc12	none
N#Cc1nc(COc2ccc(Cl)cc2)oc1NCCCn1ccnc1	none
Cc1cc2ncn(CC(O)COCC3CC=CCC3)c2cc1C (stereo not given)	none
COc1ccc(C(=O)c2cn(Cc3ccc(C)cc3)c3ccccc3c2=O)cc1	none
COc1ccc(CCNc2nc(-c3ccc(Cl)cc3)cs2)cc1OC	none
CCOc1ccc(CNc2ccc3c(c2)ncn3CC)cc1	none
CCCCn1c(=N)n(CC(O)COc2cccc(C)c2)c2ccccc21 (stereo not given)	none
Cc1nc(N)sc1-c1csc(Nc2cccc(Cl)c2)n1	none
COc1ccc(NC2c3ncccc3C(=O)N2Cc2ccc(F)cc2)cc1Cl (stereo not given)	none
CCCn1cnc2cc(NCc3ccc(C)cc3)ccc21	CBX7 inh 0.463
Cc1cccc(C)c1Nc1c(-c2ccccc2F)nc2cccc(C)n12	none

Source: PubChem (Bradner/Qi Labs at DFCI)
